# According to PubChem BioAssay (NCI):
# Compounds without any hit were thinned out: in the full panel of roughly 83,000, 20% have a hit.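 The endpoint reported here, percent growth, reads 100 for growth as untreated, 0 for no net growth and -100 for all cells dead.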 Unmarked numbers belong to inactive results. Calls of active or inactive are those of the source. The calls were made as follows: active = growth percent below 10; inactive = the rest.
# How the values were obtained:
# Experiment in all cases: NCI-60 one-dose screen, 48 h (100 = growth as untreated, 0 = no growth, -100 = all killed)
# Details in all cases: 10 µM unless noted
# SK-MEL-2 melanoma = tested on: SK-MEL-2 melanoma
# EKVX NSCLC = tested on: EKVX NSCLC
# SN12C renal = tested on: SN12C renal
# UO-31 renal = tested on: UO-31 renal
# TK-10 renal = tested on: TK-10 renal
# ACHN renal = tested on: ACHN renal
# CAKI-1 renal = tested on: CAKI-1 renal
# A498 renal = tested on: A498 renal
# CCRF-CEM leukemia = tested on: CCRF-CEM leukemia
# MOLT-4 leukemia = tested on: MOLT-4 leukemia
# SR leukemia = tested on: SR leukemia
# OVCAR-8 ovarian = tested on: OVCAR-8 ovarian
# OVCAR-5 ovarian = tested on: OVCAR-5 ovarian
# OVCAR-4 ovarian = tested on: OVCAR-4 ovarian
# SK-OV-3 ovarian = tested on: SK-OV-3 ovarian
# IGROV1 ovarian = tested on: IGROV1 ovarian
# OVCAR-3 ovarian = tested on: OVCAR-3 ovarian
# HS 578T breast = tested on: HS 578T breast
# RPMI-8226 leukemia = tested on: RPMI-8226 leukemia
# NCI/ADR-RES ovarian = tested on: NCI/ADR-RES ovarian
Compound,growth (SK-MEL-2 melanoma) [%],growth (EKVX NSCLC) [%],growth (SN12C renal) [%],growth (UO-31 renal),growth (TK-10 renal) [%],growth (ACHN renal),growth (CAKI-1 renal),growth (A498 renal),growth (CCRF-CEM leukemia),growth (MOLT-4 leukemia),growth (SR leukemia),growth (OVCAR-8 ovarian) [%],growth (OVCAR-5 ovarian) [%],growth (OVCAR-4 ovarian) [%],growth (SK-OV-3 ovarian) [%],growth (IGROV1 ovarian),growth (OVCAR-3 ovarian),growth (HS 578T breast),growth (RPMI-8226 leukemia) [%],growth (NCI/ADR-RES ovarian)
CC1CN(C2CCCCC2)C(=S)N(c2ccccc2)C1=O (stereo not given),122,101,111,97.7%,116,110%,97.9%,95.4%,93.8%,70.4%,98.7%,118,104,97.2,116,105%,112%,109%,,
CCCCCCNC(=O)Oc1ccc(/C(=C(\C)c2ccc(Cl)cc2)c2ccc(OCCN3CCCCC3)cc2)cc1,86.4,52.8,55.9,32.6%,89.6,76.3%,63.8%,76.1%,34%,10.9%,-22.4% (active),,72,36.7,56.3,54.8%,,65.2%,17.7,63.5%
CCCCCCNC(=O)Oc1ccc(/C(=C(\C)c2ccc(OC)cc2)c2ccc(OCCN3CCCCC3)cc2)cc1,69.2,74,74.3,21.6%,102,84.2%,72.3%,88.1%,66.5%,41.8%,0.84% (active),,82.6,63.1,70,53.8%,80.9%,65.7%,44.7,75.8%
NCCOc1ncccc1/C=C1\c2ccccc2-c2ccc(C(F)F)cc21,115,79.7,16.8,31.1%,86.6,4.83% (active),35.5%,47.5%,6.32% (active),2.92% (active),2.72% (active),56.4,69.6,83.9,64.3,32.5%,76.2%,53.4%,,
COc1ccc(-c2nc3sc(-c4ccccc4)cn3n2)cc1,59.1,62.7,62.6,61.7%,106,67.5%,60%,43.7%,64.2%,50.7%,41.2%,,108,62.2,67.8,,58.2%,59.9%,78.6,34%
COc1cc(C(=O)c2cnc(-c3cccc4[nH]ccc34)[nH]2)cc(OC)c1OC,39.9,42.4,31.1,26.7%,63.4,30.2%,16.7%,-15.9% (active),10.3%,14.2%,13.9%,,50.1,38.9,35.6,26.6%,-18.1% (active),30.9%,15.8,11.2%
COc1cc(/C=C2\C(=O)Nc3ccc(Br)cc32)cc(OC)c1OC,84,72.2,80.9,54.7%,82.5,79.1%,42.1%,55.7%,72.8%,63.6%,16.3%,,96.8,71.8,88.3,,60.3%,63%,52.2,
CCOC(=O)c1sc2ncc(-c3ccc(C)cc3)n2c1C,101,88.4,86.6,78.2%,147,84%,88.1%,104%,89.5%,90.1%,112%,94.7,95.9,95.4,81.3,71.3%,97.2%,96.7%,,92.9%
COc1ccc(C2CC(c3ccc(Nc4nc(Nc5ccc(F)cc5)nc(Nc5ccc(Cl)cc5)n4)cc3)=NN2C(C)=O)cc1 (stereo not given),96.1,109,103,-65.4% (active),103,91.7%,108%,129%,124%,93%,107%,,,99.3,107,40.4%,128%,108%,90.8,85%
CCCCNC(=O)Oc1ccc(/C(=C(\C)c2ccc(Cl)cc2)c2ccc(OCCN3CCCCC3)cc2)cc1,98.6,76.9,80.5,58.8%,87,94%,92.5%,85.2%,72.7%,65.5%,7.74% (active),,71.8,73.5,68.8,,80%,85%,73.4,85.2%
O=C1NC(=O)C(c2ccccc2)(c2ccccc2)N1Cc1cn(-c2c3ccccc3nc3ccccc23)nn1,97.9,80.4,83.6,62.4%,74.9,81.5%,73.5%,77.7%,64.6%,53.5%,31.4%,,103,81.1,83.5,83.3%,,83%,72.4,87%
C=C(C)C1CCC2(C)OC2C1 (stereo not given),111,87.4,108,115%,100,104%,81.2%,141%,110%,90.7%,116%,113,102,94.6,116,89.5%,123%,106%,,99.6%
OC(c1ccccc1)C(NC(Cc1ccccc1)c1ccccc1)c1ccccc1 (stereo not given),93.1,92,87.1,72.2%,92.2,90.7%,77.4%,74.6%,93.3%,71.2%,91.4%,,90.8,89.1,91.7,67%,,92.2%,73.6,82.6%
C(=N/Nc1ncnc2nc[nH]c12)/c1ccccn1,71.5,24.9,36.6,3.16% (active),56.1,23.4%,-25.4% (active),55%,23.7%,22.2%,25.7%,28.5,50.8,31.9,28.9,-8.74% (active),51%,64.1%,,
O=c1c2cc(F)ccc2sc2c(NCCN3CCOCC3)nc3ccccc3c12,110,91.6,72.8,42%,79.2,64.7%,33.2%,58.3%,57%,52.1%,28.3%,81.4,89.5,67.5,85,74.6%,76.8%,63.3%,,
Oc1ccc(C#CCOc2ccccc2)cc1CNCCN(Cc1ccccn1)Cc1ccccn1,61.2,16,13.9,-2.48% (active),26.2,9.66% (active),28.4%,-21.8% (active),6.83% (active),1.72% (active),-4.08% (active),15.2,27.2,11.3,18,13.4%,12.1%,35.5%,,
COc1cc(C2CC(c3ccc(N(C)C)cc3)=NN2C(C)=O)cc(OC)c1OC (stereo not given),37.1,44.3,37.7,45.7%,63.4,44.9%,27%,-1.88% (active),11.8%,11.6%,-17.2% (active),38.9,54.5,51.5,24.9,30.4%,-38.2% (active),0.792% (active),,-24.4% (active)
